In PubChem BioAssay one finds composite z-score and z-score data, which are given here for 6 compounds.

Assay [1] relates to Plasmodium falciparum Sir2 (PF13_0152, Sir2A). The assay is described as follows: Plasmodium falciparum Sir2A binding compounds – biochemical, small-molecule microarray, 635 nm fluorescence, primary screen (AID 1098).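 Note: score merges spot fluorescence intensity with its signal-to-noise ratio.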 Particulars: fluorescence 635 nm, higher = more signal.
Assay [2] in a line: probe aDKK1 binding to arrayed compounds – biochemical, biotinylated probe, 635/667 nm fluorescence, primary screen (AID 1099).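 Note: score merges 667nm spot fluorescence with signal to noise across triplicate slides.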 Conditions: small-molecule microarray, higher = more signal.
A short description of assay [3]: probe aCHRDL2 binding to arrayed compounds – biochemical, biotinylated probe, 635/667 nm fluorescence, primary screen (AID 1100). Particulars: small-molecule microarray, higher = more signal.
Assay [4] is described as follows: change in splice reporter luminescence, either direction, cell-based, HEK293, spliceosome inhibition project, primary screen (AID 1101).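 Note: HEK293 cells carrying a splicing-competent luciferase reporter gene; test concentration not given here.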 Particulars: HEK293 splicing luciferase reporter, 24 h, higher = more signal, called active from +8 up or from −8 down. In general terms: Reporter assays use an easily measured gene product as a stand-in for the process of interest.

The target of assay [5] is Fibroblast growth factor 10 (Homo sapiens) (UniProt O15520). The assay is described as follows: compounds binding fibroblast growth factor 10 – biochemical, small-molecule microarray, 635 nm fluorescence, primary screen (AID 1102). Conditions: FGF10 binding, fluorescence 635 nm, higher = more signal.
Assay [6] deals with glycogen synthase kinase-3 (GSK3A per assay name; protocol says GSK3B). The assay is described as follows: compounds binding glycogen synthase kinase-3 – biochemical, small-molecule microarray, 635 nm fluorescence, GSK3A, primary screen (AID 1103). Note: the record names both GSK3A and GSK3B. Conditions: fluorescence 635 nm, higher = more signal.
In assay [7] the target is Epidermal growth factor receptor (Homo sapiens) (UniProt P00533). The assay is described as follows: compounds binding epidermal growth factor receptor – biochemical, small-molecule microarray, 635 nm fluorescence, primary screen (AID 1104).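 Note: score merges 667 nm emission intensity with spot signal to noise over triplicate slides.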 Conditions: EGFR binding, higher = more signal.
Assay [8] concerns the target Follistatin-related protein 3 (Homo sapiens) (UniProt O95633). The assay is described as follows: compounds binding follistatin-related protein 3 – biochemical, small-molecule microarray, 635 nm fluorescence, primary screen (AID 1105).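 Note: score merges emission near 667 nm and signal to noise per printed spot across three slides.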 Particulars: FSTL3 binding, higher = more signal.
The target of assay [9] is Dickkopf-related protein 1 (Homo sapiens) (UniProt O94907). The assay is described as follows: small molecules binding DKK1 protein – biochemical, small-molecule microarray, 635 nm fluorescence scan, primary screen (AID 1106).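 Note: score merges emission near 667 nm with signal to noise over three replicate slides.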 Particulars: higher = more signal.
Assay [10] concerns Inhibin beta A chain (activin A). The assay is described as follows: small molecules binding activin A – biochemical, small-molecule microarray, 635 nm fluorescence scan, primary screen (AID 1107).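 Note: mouse activin A protein probed at 4.33 µg/mL on printed slides; score merges bound-protein fluorescence near 667 nm with spot signal-to-noise.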 Particulars: INHBA, higher = more signal.
The subject of assay [11] is Human papillomavirus type 1a protein E7 (residues 44-93). The assay is described as follows: small molecules binding HPV E7 44-93 – biochemical, small-molecule microarray, residues 44-93, 635 nm fluorescence, primary screen (AID 1108).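 Note: E7 fragment applied at 1 µg/mL in TBST for 1 h at 4 C; score combines spot fluorescence with its signal to noise ratio.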 Particulars: fluorescence 635 nm, higher = more signal.
A short description of assay [12]: hepatitis C replication reporter changes, two-sided – Huh7 cells, luciferase reporter, HCV replication inhibitor project, primary screen (AID 1109).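 Note: huh7 hepatoma cells harbouring a luciferase neomycin HCV replicon reporter; luciferase luminescence as measure of HCV replicon replication; test concentration not given here.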 Conditions: Huh7 HCV replicon luciferase reporter, 48 h; higher = more signal.
For assay [13], the target named is Left-right determination factor 2 (Homo sapiens) (UniProt O00292). Put plainly: small molecules binding LEFTY2 protein – biochemical, small-molecule microarray, 635 nm fluorescence scan, primary screen (AID 1110). Conditions: higher = more signal.
Assay [14] addresses Calmodulin-1 (Homo sapiens) (UniProt P0DP23). Put plainly: small molecules binding calmodulin-1 with EGTA – biochemical, small-molecule microarray, Cy5-labelled CALM1, profiling panel (AID 1111).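 Note: labelled calmodulin applied in Tris saline Tween buffer holding calcium plus EGTA and DTT.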 Conditions: Cy5-CALM1 binding fluorescence, higher = more signal.
For assay [15] the target is unchanged. The assay is described as follows: small molecules binding Ca-loaded calmodulin-1 – biochemical, small-molecule microarray, Cy5-labelled CALM1, plus calcium, artefact control for SMM control-protein annotation, profiling panel (AID 1112).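 Note: score merges spot fluorescence with signal to noise from triplicate slides.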 Conditions: Cy5-CALM1 binding fluorescence, higher = more signal.
A short description of assay [16]: probe aWnt5a binding to arrayed compounds – biochemical, biotinylated probe, 635/667 nm fluorescence, primary screen (AID 1113).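 Note: score merges 667 nm fluorescence intensity with signal-to-noise per printed feature.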 Particulars: small-molecule microarray, higher = more signal.
A short description of assay [17]: probe aShh binding to arrayed compounds – biochemical, biotinylated probe, 635/667 nm fluorescence, primary screen (AID 1114).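 Note: probe is biotin-labelled aShh protein from a stem cell growth factor screen; measures binding of labelled protein to compounds printed on the slide; score merges feature fluorescence at 667 nm with signal-to-noise.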 Conditions: small-molecule microarray, higher = more signal.
Assay [18] can be described thus: probe aNog binding to arrayed compounds – biochemical, biotinylated probe, 635/667 nm fluorescence, primary screen (AID 1115).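 Note: probe is biotinylated aNog protein used at 0.15 µg/mL for 1 h at 4 C; z-score combines 667 nm fluorescence of each spot with its signal to noise.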 Particulars: small-molecule microarray, higher = more signal.
The target in assay [19] is Torsin-1A-interacting protein 1 (Homo sapiens) (UniProt Q5JTV8). Put plainly: compound microarray binding of lysate hLAP1 – cell lysate, small-molecule microarray, COS7 lysate, 635/667 nm fluorescence, primary screen (AID 1116). Particulars: 635 nm fluorescence, higher = more signal.
The target of assay [20] is Alpha-bungarotoxin (Bungarus multicinctus) (UniProt P60615). Put plainly: compounds binding labelled alpha-BTX control protein – biochemical, small-molecule microarray, Alexa647 label, 635/667 nm fluorescence, artefact control for SMM control protein annotation, profiling panel (AID 1117). Particulars: alpha-BTX-A647 binding fluorescence, higher = more signal.

Activity calls are given as the source filed them.

Chain of Left-right determination factor 2 (Homo sapiens) (O00292 whole entry, looked up): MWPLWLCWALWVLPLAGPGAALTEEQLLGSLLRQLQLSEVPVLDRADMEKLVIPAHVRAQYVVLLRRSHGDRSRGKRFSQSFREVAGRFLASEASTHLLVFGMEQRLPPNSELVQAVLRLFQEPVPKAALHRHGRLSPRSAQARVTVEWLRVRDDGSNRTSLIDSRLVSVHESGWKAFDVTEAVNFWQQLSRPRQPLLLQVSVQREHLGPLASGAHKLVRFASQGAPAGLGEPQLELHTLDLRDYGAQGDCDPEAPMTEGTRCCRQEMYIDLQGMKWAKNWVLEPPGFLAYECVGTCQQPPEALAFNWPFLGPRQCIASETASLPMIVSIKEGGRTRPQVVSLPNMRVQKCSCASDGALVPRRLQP
Chain of Dickkopf-related protein 1 (Homo sapiens) (O94907 whole entry, looked up): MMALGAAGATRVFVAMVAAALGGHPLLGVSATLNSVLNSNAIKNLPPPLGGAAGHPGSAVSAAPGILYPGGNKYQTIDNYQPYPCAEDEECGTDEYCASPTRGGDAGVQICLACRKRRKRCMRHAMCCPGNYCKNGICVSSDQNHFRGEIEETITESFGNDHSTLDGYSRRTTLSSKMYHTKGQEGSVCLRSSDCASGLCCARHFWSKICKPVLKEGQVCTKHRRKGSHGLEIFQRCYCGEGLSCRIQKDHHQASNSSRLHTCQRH
Chain of Fibroblast growth factor 10 (Homo sapiens) (O15520 whole entry, looked up): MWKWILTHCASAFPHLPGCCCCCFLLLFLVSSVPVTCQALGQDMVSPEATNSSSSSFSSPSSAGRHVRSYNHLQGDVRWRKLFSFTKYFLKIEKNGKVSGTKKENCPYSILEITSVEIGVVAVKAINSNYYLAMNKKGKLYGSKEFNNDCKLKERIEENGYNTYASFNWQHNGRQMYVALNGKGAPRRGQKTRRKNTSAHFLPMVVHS
Chain of Follistatin-related protein 3 (Homo sapiens) (O95633 whole entry, looked up): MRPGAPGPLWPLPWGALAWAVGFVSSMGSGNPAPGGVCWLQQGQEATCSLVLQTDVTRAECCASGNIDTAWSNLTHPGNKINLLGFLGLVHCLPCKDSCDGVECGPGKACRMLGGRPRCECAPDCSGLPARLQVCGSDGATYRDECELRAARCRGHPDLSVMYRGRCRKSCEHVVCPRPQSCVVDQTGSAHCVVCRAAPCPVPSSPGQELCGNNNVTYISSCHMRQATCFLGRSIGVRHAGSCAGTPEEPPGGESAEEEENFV
Chain of Alpha-bungarotoxin (Bungarus multicinctus) (P60615 whole entry, looked up): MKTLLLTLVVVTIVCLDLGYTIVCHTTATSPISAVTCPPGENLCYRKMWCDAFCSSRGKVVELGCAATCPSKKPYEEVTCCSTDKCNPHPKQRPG
Chain of Epidermal growth factor receptor (Homo sapiens) (P00533 whole entry, looked up): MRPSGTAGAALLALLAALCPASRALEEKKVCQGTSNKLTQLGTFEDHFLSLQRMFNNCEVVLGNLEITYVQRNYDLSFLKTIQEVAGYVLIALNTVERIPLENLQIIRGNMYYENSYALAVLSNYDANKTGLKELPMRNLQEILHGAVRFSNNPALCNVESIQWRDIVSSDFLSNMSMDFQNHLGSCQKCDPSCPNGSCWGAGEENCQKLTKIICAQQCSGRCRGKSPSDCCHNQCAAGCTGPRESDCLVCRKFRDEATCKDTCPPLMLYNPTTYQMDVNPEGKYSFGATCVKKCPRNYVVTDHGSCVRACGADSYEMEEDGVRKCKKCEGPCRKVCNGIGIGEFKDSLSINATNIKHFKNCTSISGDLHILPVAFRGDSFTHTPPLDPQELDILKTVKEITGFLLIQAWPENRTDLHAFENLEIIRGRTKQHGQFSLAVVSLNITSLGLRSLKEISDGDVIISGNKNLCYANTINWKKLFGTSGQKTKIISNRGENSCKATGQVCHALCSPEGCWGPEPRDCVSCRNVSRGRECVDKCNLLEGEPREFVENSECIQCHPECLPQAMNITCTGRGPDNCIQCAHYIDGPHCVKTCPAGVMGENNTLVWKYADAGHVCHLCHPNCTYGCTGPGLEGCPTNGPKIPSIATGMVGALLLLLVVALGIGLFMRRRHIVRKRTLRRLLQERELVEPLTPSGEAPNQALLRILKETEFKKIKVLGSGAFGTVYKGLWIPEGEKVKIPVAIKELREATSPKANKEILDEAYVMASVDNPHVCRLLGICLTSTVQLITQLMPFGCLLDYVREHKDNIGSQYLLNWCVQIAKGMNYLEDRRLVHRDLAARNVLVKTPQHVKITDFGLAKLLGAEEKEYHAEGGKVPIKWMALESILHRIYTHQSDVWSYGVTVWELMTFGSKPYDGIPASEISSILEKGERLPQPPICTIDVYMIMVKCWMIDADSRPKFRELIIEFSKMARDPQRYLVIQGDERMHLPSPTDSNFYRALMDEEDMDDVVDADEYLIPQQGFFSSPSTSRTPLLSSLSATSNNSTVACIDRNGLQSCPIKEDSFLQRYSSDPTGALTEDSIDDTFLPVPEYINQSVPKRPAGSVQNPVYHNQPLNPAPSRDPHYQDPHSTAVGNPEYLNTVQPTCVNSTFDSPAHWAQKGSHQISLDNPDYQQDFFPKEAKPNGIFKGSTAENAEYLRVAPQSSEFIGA
Chain of Torsin-1A-interacting protein 1 (Homo sapiens) (Q5JTV8 whole entry, looked up): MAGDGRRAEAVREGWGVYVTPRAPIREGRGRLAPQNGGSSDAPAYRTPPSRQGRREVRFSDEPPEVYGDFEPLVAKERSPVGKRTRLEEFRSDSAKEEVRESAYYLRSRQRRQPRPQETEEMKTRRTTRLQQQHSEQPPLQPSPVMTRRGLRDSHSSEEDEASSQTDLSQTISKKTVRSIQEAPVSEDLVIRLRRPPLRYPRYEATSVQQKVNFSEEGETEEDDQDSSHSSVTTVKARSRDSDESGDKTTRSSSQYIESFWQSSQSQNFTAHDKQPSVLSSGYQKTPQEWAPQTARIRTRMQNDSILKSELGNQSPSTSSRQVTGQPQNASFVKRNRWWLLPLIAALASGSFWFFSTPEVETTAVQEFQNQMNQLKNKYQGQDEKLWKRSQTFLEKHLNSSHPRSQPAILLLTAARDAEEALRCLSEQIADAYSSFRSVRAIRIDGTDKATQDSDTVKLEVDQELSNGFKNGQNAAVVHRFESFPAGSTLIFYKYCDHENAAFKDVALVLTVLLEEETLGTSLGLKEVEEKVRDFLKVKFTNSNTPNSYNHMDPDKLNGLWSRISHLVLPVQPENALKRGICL

In the case of `CCOC(=O)NN=C1C[C@@H](O)[C@@H](O)[C@@H]2[C@@H]3C(=O)N(C(C)(C)C)C(=O)[C@@H]3CC[C@@H]12`, the composite z-score in assay [1] is -0.241; in assay [2] it was 0.166; in [3] it was 0.599; in assay [5], 0.34; in assay [6], -1.09; in assay [7] it was 0.43. In addition, the composite z-score in assay [8] was -1; in assay [9], -0.567; in assay [10], -2.83; in [11] it was -0.772; in assay [13], 0.45; in assay [14], -0.671. Besides, the composite z-score in assay [15] is -1.54; in assay [16], -0.278; in [17] it was -0.75; in assay [18] it was 0.154; in assay [19], -0.48; in assay [20], -0.772. Besides, the z-score in assay [4] was 0.172 (inactive); in assay [12], -0.529.
In the case of `O=C(NN=C1C[C@@H](O)[C@@H](O)[C@@H]2[C@@H]3C(=O)N(c4cccc(Oc5ccccc5)c4)C(=O)[C@@H]3CC[C@@H]12)OCc1ccccc1`, the composite z-score in [1] is 0.0165; in [2], 0.182; in assay [3], 0.548; in assay [5], 0.353; in assay [6], -0.54; in assay [7], 0.152. The composite z-score in [8] is -0.112; in assay [9], 0.155; in [10], 0.229; in [11], 0.69; in assay [13], 0.127; in assay [14] it was 0.131. For the same compound, the composite z-score in assay [15] is 0.0109; in assay [16], -0.145; in assay [17] it was -0.206; in assay [18], 0.0658; in [19], 0.184; in assay [20], 0.837. The z-score was 0.538 (inactive) in assay [4] and -0.983 in assay [12].
As for `COc1ccc(CCNC(=O)[C@@H]2c3ccccc3C(=O)N(c3ccc(C)cn3)[C@H]2c2ccc(CO)cc2)cc1`, the composite z-score was 1.73 in assay [1]; 0.263 in [2]; 1.19 in [3]; -1.06 in [5]; -0.37 in assay [6]; -1.68 in assay [7]. Moreover, the composite z-score was -1.16 in [8]; -2.4 in [9]; -0.082 in [10]; -0.618 in [11]; -1.76 in assay [13]; -0.822 in assay [14]. Moreover, the composite z-score in [15] is -0.796; in assay [16] it was -0.242; in [17] it was -0.367; in [18], -0.266; in assay [19] it was 3.04; in assay [20] it was -0.955. The values for the z-score in assay [4] and in [12] were -0.403 (inactive) and 0.267, respectively.
As for `Cc1cc(C)c(-c2cc([C@H](C)ON=C3[C@H]4CCn5c(=O)n(-c6ccccc6)c(=O)n5[C@H]4[C@H](O)[C@@H]4O[C@H]34)on2)c(C)c1`, the composite z-score in assay [1] is 0.167; in assay [2], -0.255; in assay [3], -0.48; in assay [5], 0.501; in assay [6], 0.253; in assay [7], 0.377. The composite z-score in assay [8] was 0.801; in assay [9], 0.88; in assay [10], -0.0289; in assay [11], 0.548; in assay [13], 0.59; in [14], 0.0681. Besides, the composite z-score in [15] was -0.386; in assay [16], 0.0559; in [17], 0.184; in assay [18], -0.0554; in [19], 0.441; in assay [20], 0.322. Moreover, the z-score in assay [4] is 2.01 (inactive); in assay [12], -4.92.
`CC(=O)OC[C@H]1O[C@H](CCON=C(C)CCN2CCc3nc(-c4ccccc4)c(-c4ccccc4)cc3C2)C=C[C@@H]1OC(C)=O`: the composite z-score in [1] was 0.323; in assay [2], -0.154; in assay [3] it was 0.101; in assay [5], -0.422; in assay [6], 0.102; in [7], 0.392. Further, the composite z-score is 0.189 in [8]; 0.222 in [9]; 1.16 in assay [10]; 1.26 in assay [11]; 0.0439 in [13]; -0.205 in assay [14]. For the same compound, the composite z-score in assay [15] was -0.174; in assay [16], -0.0748; in [17], -0.0425; in [18], -0.273; in [19], 0.624; in [20], 1.57. For the same compound, the z-score in [4] is 0.82 (inactive); in assay [12], -1.58.
For the compound `CCN1C(=O)[C@H]2[C@H]3[C@H](O)[C@H](O)CC(=NOCc4ccccc4)[C@H]3CC[C@H]2C1=O`, the composite z-score in assay [1] is 0.18; in [2], -0.237; in [3] it was -0.278; in assay [5], 0.47; in assay [6], 0.0166; in assay [7], 0.0741. The composite z-score in assay [8] is -0.257; in assay [9] it was 0.132; in assay [10], -0.114; in [11], -0.0677; in [13], 0.387; in assay [14], -0.253. Also, the composite z-score in assay [15] was -0.787; in [16], -0.139; in assay [17], -0.214; in assay [18] it was 0.128; in assay [19] it was 0.151; in assay [20], 0.437. Besides, the results for the z-score in [4] and in [12] were 0.462 (inactive) and 0.396, respectively.
